Most compounds without a hit are left out; they make up all but 5.9% or so of the library.
HSF1 activator = increases HSF-1 driven luciferase reporter signal. AID 504408. NIH3T3-HGL HSF-1 luciferase reporter, MG132, 8 h; 100% = twice DMSO control signal. 300,000 tested, 1.7% active. activation, % at 9 µM;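 active = mean replicate activation of at least 50% with a set share of replicates each reaching 50%; inconclusive = only one of those two conditions met; inactive = mean below 50% and too few replicates reaching it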
HSP90 refold inh = inhibitors of HSP90 luciferase refolding in rabbit reticulocyte lysate. luciferase refolding luminescence, 3 h. inhibition, % at 5.6 µM. 290,000 tested, 0.91% active;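 active = inhibition above the screen-wide mean plus 3 SD, computed separately per campaign, cut at about 16% in these data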;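 note: inhibitors lower the luminescence because luciferase stays unfolded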
DAX1 inh = NR0B1 (DAX1) inhibition | P51843 | AID 504766 | inhibition, % at 6.75 µM | HEK293 Gal4-DAX1 luciferase reporter, luminescence | 340,000 tested, 0.99% active;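 active = inhibition above the mean over all tested compounds plus 3 SD, cut at about 4.2% in these data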;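 note: inhibition shows as a rise in luminescence from relieved DAX1 repression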
Target sequence (P51843 207-470 limits assumed): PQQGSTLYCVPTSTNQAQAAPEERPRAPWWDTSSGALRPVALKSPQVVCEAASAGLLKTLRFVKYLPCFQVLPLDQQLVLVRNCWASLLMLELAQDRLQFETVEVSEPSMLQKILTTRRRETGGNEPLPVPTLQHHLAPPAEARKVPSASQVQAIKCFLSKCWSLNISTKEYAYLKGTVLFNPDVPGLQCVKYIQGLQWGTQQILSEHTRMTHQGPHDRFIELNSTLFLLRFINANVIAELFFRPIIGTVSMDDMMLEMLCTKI
GAA850 FXN act = frataxin GAA850 promoter activation; HEK293 lucGAA850 FXN promoter luciferase reporter, 24 h; percent of 10 µM SAHA response; activation, % at 6 µM; 360,000 tested, 0.56% active; AID 540364;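 active = activation above the average of all compounds screened plus 3 SD, cutoff fixed separately per campaign, cut at about 7.5% in these data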
HSF1 inhib = HSF1 inhibition; 300,000 tested, 0.77% active; activity change, negative = inhibition, % at 7.5 µM (by protocol); NIH3T3-HGL HSE-luciferase, MG132-induced, luminescence 8 h; stronger effect = lower value;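 active = more than half of replicate wells show activity change below -50%, luminescence cut by over half; inconclusive = some wells, but at most half, below -50%; inactive = no replicate well below -50%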;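 note: luciferase reports HSF-1 transcriptional activity via heat shock element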
AHR act = activates the human aryl hydrocarbon receptor; AHR-responsive luciferase reporter cells, luminescence; activation, % at 5 µM; 320,000 tested, 2.5% active; AID 2796; in the data active = activation above about 47%
Of the large screens only hits and unclear results are named; the others gave an inactive call; ! = not active in a repeat.

CCSc1nc2c([nH]c3ccccc32)c(=O)n1C	none
Cc1ccc2c(c1)N1C(=O)c3ccccc3C1C1=C(CC(C)(C)CC1=O)N2 (stereo unspecified)	AHR act 50
CCOC(=O)Cc1cnc(NC(=O)NC(C(=O)OCC)(c2ccccc2)C(F)(F)F)s1 (stereo unspecified)	HSF1 activator 113
Cc1onc(-c2ccccc2)c1C(=O)O/N=C(\N)c1ccc([N+](=O)[O-])o1	HSF1 activator inconclusive
Cc1cc(NC(=O)C2(C)CCN2C(C)C)c2ccccc2n1 (stereo unspecified)	none (no result: HSF1 activator, HSP90 refold inh, DAX1 inh, HSF1 inhib, AHR act)
O=C(c1cc2cc(Br)ccc2o1)N1CCN(c2ccccc2)CC1	none
Cc1cccc(CSC2=NCCN2C(=O)c2ccc(Br)o2)c1	none
CCCNC(=O)c1ccc(N2CCC3(CC2)CC(c2cccc(Br)c2)=NO3)c(NC(=O)c2c(Cl)cccc2Cl)c1	none (no result: HSP90 refold inh)
Nc1cc(Cl)nc(N/N=C/c2c(O)ccc3ccccc23)n1	AHR act 55
O=c1[nH]c(CSc2nc3ccccc3s2)nc2ccccc12	AHR act 65.7
CSc1cccc(NC(=O)CN(C)S(=O)(=O)c2ccccc2)c1	HSF1 activator 67
CC(C)(C)c1ccc(C(=O)N2CCC2(C)C(=O)Nc2cccc3ncccc23)cc1 (stereo unspecified)	none (no result: HSF1 activator, HSP90 refold inh, DAX1 inh, HSF1 inhib, AHR act)
Cc1ccc(-c2nc3ccccc3nc2NN)cc1	DAX1 inh 5.1
COc1cc(/C=C/c2nnc3c4ccccc4ncn23)cc(OC)c1OC	none
CCN1CCN(C(=O)c2[nH]c3ccc(OC)cc3c2C)CC1	none
COc1ccc(-n2c(=O)[nH]cc(C(=O)Nc3ccc4c(c3)OCO4)c2=O)cc1OC	none
Cc1ccccc1CSc1nnc(-c2ccco2)n1Cc1ccco1	HSF1 activator 117
Cc1c(NC(=O)COC(=O)c2ccc[nH]c2=O)c(=O)n(-c2ccccc2)n1C	DAX1 inh 5.3
FC(F)(F)c1cccc(-n2cc(-c3ccccc3)[nH]c2=S)c1	AHR act 61
Cc1nc2cc3nc(C(F)(F)F)[nH]c3cc2[nH]1	HSF1 activator inconclusive, AHR act 50
Cc1ccc2[nH]c3c(c2c1)CCc1cn[nH]c1-3	AHR act 52.9
CCCCNc1nc(Cl)nc(Nc2ccc(C)cc2)n1	none (no result: HSP90 refold inh, DAX1 inh)
COc1ccc(-c2nnn(CC(=O)NC(=O)NC3CCCCC3)n2)cc1OC	none (no result: HSF1 activator, HSP90 refold inh, HSF1 inhib)
CCOC(=O)c1c(CN2CCCCC2)n(C)c2cc(Br)c(O)c(CN(C)C)c12	none
COc1ccccc1NC(=O)CSc1ccc2nnc(-c3cccnc3)n2n1	AHR act 79
CCCCCCCNC(=O)C1(CC2CC(c3ccc(Cl)cc3)=NO2)CCN(C(=O)CCCCCBr)CC1 (stereo unspecified)	none
O=c1[nH]c2cccc(Cl)c2c2ccccc12	none (no result: HSF1 activator, HSP90 refold inh, HSF1 inhib, AHR act)
Cc1ccccc1OCC(=O)NCC(c1ccco1)N1CCCCC1 (stereo unspecified)	none
CCCCCCN1C[C@@H](O)[C@H](n2cc(-c3ccc(F)cc3)nn2)C[C@@H]1c1ccc(C)cc1	none (no result: HSF1 activator, HSP90 refold inh, HSF1 inhib, AHR act)
O=C(OCC(=O)N1CCc2ccccc2C1)c1cccs1	HSF1 activator 80.1
CN(C)S(=O)(=O)c1cccc(NC(=O)C2CCN(S(=O)(=O)c3cccs3)CC2)c1	none (no result: HSF1 activator, HSP90 refold inh, HSF1 inhib)
O=C(Oc1ccccc1C(=S)N1CCOCC1)c1cccc([N+](=O)[O-])c1	none
O=c1[nH]c(Nc2nc3ccccc3o2)nc2c1CCCC2	AHR act 55
C#Cc1ccc([C@H]2C=C(C(=O)OCC=C)O[C@@H](OCCCCO)C2)cc1	AHR act 49 (no result: HSP90 refold inh)
Cc1ccc(C(=O)c2cc3ccccc3o2)cc1[N+](=O)[O-]	HSF1 activator 64
CC1=CC=CC2=NC(=O)CC(C)(C(=O)N(CC(=O)NC3CCCC3)c3ccc(F)cc3)N12 (stereo unspecified)	none
Cc1ccc(C)c(N2CCN(CCN3CCCCC3)CC2)c1	HSF1 inhib -57
CCN1CCN(c2ccc(S(=O)(=O)N3CCOCC3)cc2NC(=O)C(C)Oc2ccc(F)cc2)CC1 (stereo unspecified)	none (no result: HSF1 activator, HSP90 refold inh, HSF1 inhib)
O=C(Oc1cccc([N+](=O)[O-])c1)c1cc(-c2ccccc2)nc2ccccc12	HSF1 activator 75.4
O=[N+]([O-])c1ccc(Sc2ccccc2)nc1	HSF1 activator 53.4
Cc1c(/C=C/C(=O)c2ccc(O)cc2)cnn1C	none
COCCCNC(=O)CCC(=O)NNc1nc2ccccc2c2nc(-c3ccccc3)nn12	AHR act 62.4
C/C(=N\NC(=O)c1cccc(Br)c1)c1cccnc1	none (no result: AHR act)
O=[N+]([O-])c1c(NCCCO)cc(Sc2ccc(Cl)cc2)c2nonc12	HSF1 activator inconclusive
CN(CC1COc2ccccc2O1)C(=O)CSc1ncnc2sccc12 (stereo unspecified)	none (no result: HSF1 activator, HSP90 refold inh, HSF1 inhib)
Cc1cc(C)c2sc(NC(=O)c3ccc([N+](=O)[O-])o3)nc2c1	HSF1 activator 77
CCSC1(SCC)N=C(N)C2(C#N)C(c3ccc(OC)c(OC)c3OC)C12C#N (stereo unspecified)	HSF1 activator 197.8 (no result: HSP90 refold inh)
CC1CCc2nn(CC(=O)NCCN3CCCCC3C)cc2C1 (stereo unspecified)	DAX1 inh 5.8
O=C(N/N=C/C=C/c1ccco1)c1ccccc1Cl	HSF1 activator 69
O=c1[nH]c(-c2ccncc2)nc2ccccc12	none
Clc1ccc(OCc2cn3ccccc3n2)c2ncccc12	HSF1 activator inconclusive, AHR act 49
Clc1ccccc1-c1nnc(-c2ccccc2Cl)o1	HSF1 activator inconclusive
Cc1ccccc1CC1(C)C(=O)Nc2ccc(S(=O)(=O)NC3CCCCC3)cc21 (stereo unspecified)	none (no result: HSF1 activator, HSP90 refold inh, DAX1 inh, HSF1 inhib, AHR act)
CC(C)CC(=O)C(=O)O	none (no result: HSF1 activator, HSP90 refold inh, HSF1 inhib)
COc1ccc(-c2csc(NNC3=NCCCCC3)n2)cc1	none (no result: DAX1 inh, GAA850 FXN act)
CCCCN(C(=O)CCSc1ccc(F)cc1)c1c(N)n(Cc2ccccc2)c(=O)[nH]c1=O	none (no result: HSP90 refold inh)
CCOc1ccc(CCNC(=O)COC(=O)c2cc(S(=O)(=O)N3CCOCC3)ccc2F)cc1OCC	none (no result: AHR act)
CCc1ccc(/C=C2\Oc3cc(OC(=O)N4CCOCC4)ccc3C2=O)cc1	HSF1 inhib -76
CCOC(=O)CSc1ccc2nnc(-c3ccncc3)n2n1	HSF1 activator 55
COc1ccc(OC)c2sc(NC(=O)c3ccc(S(=O)(=O)N(C)C)cc3)nc12	AHR act 69.0
CN1CCN(C(=O)c2ccc(Cn3cc(Cl)cn3)o2)CC1	HSF1 activator 63.8
COc1cccc(OCCNC(=O)c2cc(OC)c(OC)c(OC)c2)c1	none
CCOc1ccc(C(=O)NC2=NCCS2)cc1	HSF1 activator 66 (no result: DAX1 inh, GAA850 FXN act)

Screening data (PubChem)
